Shown are actives, neighbours in structure and some others; about 3.2% of the full set was active somewhere.
USP2a inh: inhibitors of human ubiquitin-specific protease USP2a. O75604. USP2 core, Ub-CHOP2 coupled fluorogenic reporter, 485/531. Potency, µM (highest dose often 38.3 µM), for the others: top-dose activity change, negative = inhibition, hits mostly inhibitors. actives 0.01% (n = 330,000);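 further: potency means the concentration at half of the fitted maximal effect; plate controls were DMSO wells for no effect and full inhibition by NEM control for full effect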
Target sequence (O75604 whole entry, looked up): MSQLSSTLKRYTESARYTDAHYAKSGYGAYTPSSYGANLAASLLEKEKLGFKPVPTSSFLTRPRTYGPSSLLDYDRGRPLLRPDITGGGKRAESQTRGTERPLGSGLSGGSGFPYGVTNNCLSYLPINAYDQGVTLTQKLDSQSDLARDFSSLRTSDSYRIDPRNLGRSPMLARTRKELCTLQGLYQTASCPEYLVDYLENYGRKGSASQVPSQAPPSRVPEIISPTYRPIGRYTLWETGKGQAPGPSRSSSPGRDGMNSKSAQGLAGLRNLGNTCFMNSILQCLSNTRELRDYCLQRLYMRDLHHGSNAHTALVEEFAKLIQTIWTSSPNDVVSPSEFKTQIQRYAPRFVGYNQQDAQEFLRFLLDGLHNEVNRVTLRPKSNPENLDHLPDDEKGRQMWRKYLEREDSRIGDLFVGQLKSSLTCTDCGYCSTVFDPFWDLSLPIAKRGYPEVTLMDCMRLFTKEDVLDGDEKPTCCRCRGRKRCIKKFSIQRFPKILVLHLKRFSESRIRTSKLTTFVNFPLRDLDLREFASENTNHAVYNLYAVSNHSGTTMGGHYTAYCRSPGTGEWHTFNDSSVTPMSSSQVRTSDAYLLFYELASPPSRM
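Cell-free coupled assay: 10nM USP2 core preincubated 30min RT with compound in Tris-HCl pH 8.0/CaCl2/CHAPS buffer, then 25nM Ub-CHOP2 and 25nM reporter substrate; fluorescence (Ex 485/Em 531) read after 60min RT, normalized to NEM inhibition, concentration-response curves fitted.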
VDR inh: blocks the human vitamin D receptor | Potency, µM, for inactives: max response, negative = inhibition, actives largely listed as inhibitors | actives 0.93% (n = 400,000) | AID 504847 | VDR-SRC2-3 peptide fluorescence polarization, 2 h; further: potency means the concentration at half of the fitted maximal effect
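Compounds are added to VDR with labelled SRC2-3 coactivator peptide and held 2 h at room temperature. Inhibition of the VDR–peptide interaction is then read as a change in fluorescence polarization.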
USP1 inh: USP1/UAF1 (human) deubiquitinase inhibition; recombinant USP1/UAF1, Ub-Rhodamine cleavage fluorescence; Potency, µM (top dose mostly 57.1 µM), for inactives: top-dose activity change, negative = inhibition, most hits filed as inhibitors; actives 0.23% (n = 390,000); AID 743255; further: potency means the concentration at half of the fitted maximal effect; nearly all actives have a fitted effect of over 60% in size
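1 nM enzyme complex + cpd, 15 min RT; start with Ub-Rho 150nM final; kinetic fluorescence ex 480/em 540, 6 reads q60 s. Buffer 50mM HEPES pH 7.8, 0.5mM EDTA, 0.1 mg/ml BSA, 1mM TCEP, 0.01% Tween-20.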
PLK1 PBD block: blocks phosphopeptide binding to human PLK1 polo-box domain | actives 2.8% (n = 360,000) | Plk1 PBD binding of FITC phosphopeptide, fluorescence polarization | AID 720504 | Potency, µM, without a hit: max response, negative = inhibition, hits mostly inhibitors; further: potency means the concentration at half of the fitted maximal effect; series mostly up to about 57 µM; nearly all actives have a fitted effect of over 65% in size
GALK inh: inhibitors of human galactokinase. Potency, µM (doses to about 57.5 µM), inactives show at the highest dose activity change, negative = inhibition, most hits filed as inhibitors. P51570. AID 1868. actives 0.007% (n = 270,000). Purified GALK, Kinase-Glo residual ATP luminescence; further: potency means the concentration at half of the fitted maximal effect
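Quantitative HTS: GALK 5 nM, ATP 35 uM, galactose 100 uM, 1 h room temperature, then luciferase-based ATP detection.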
Coupling enz: inhibits coupling enzyme system, counter-screen for aldolase hits. coupling enzyme system counterscreen, AmpLite Red fluorescence. activity change, negative = inhibition, % at 58.2 µM, hits read low. actives 0.67% (n = 290,000). AID 2472; in the data active means activity change below about -30%
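First, compound is pin-transferred into glyceraldehyde-3-phosphate coupling-enzyme reagent at 57.5 uM final and held 10 min at RT. Next, substrate, coupling system and AmpLite Red are added. After 20 min RT, fluorescence (525/598 nm) is read.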
The depositor's hits bear a star; ? = inconclusive; · = not tested or not shown. Unless noted, the call rests on the fitted dose curve; in most records, active means well fitted curve in the direction sought with a large enough effect; inconclusive means small, poorly fitted or top-dose-only effect, or another doubt; inactive means no such curve, though single readings can be large; an effect the other way counts as inactive or inconclusive. Unless noted, on the % scale 0 is the no-effect control and ±100 the full control effect.

SMILES | USP2a inh | VDR inh | USP1 inh | PLK1 PBD block | GALK inh | Coupling enz
Cc1ccc(CNC(=O)CCS(=O)(=O)c2ccc(Br)cc2)cc1 | 2% | -15% | -18% | 17µM* | 0% | 5
COCCCNC(=O)c1ccccc1Oc1ccccc1 | -1% | -5% | -13% | -2% | -1% | -1
Cc1cc(C)cc(NS(=O)(=O)CCCS(=O)(=O)Nc2cc(C)cc(C)c2)c1 | · | 9% | -23% | 4% | · | ·
C=CCn1c(SCc2cccc(C#N)c2)nnc1-c1ccccc1O | 1% | -26% | -15% | 27µM* | -2% | 8
O=C(C1CCN(S(=O)(=O)c2ccc(Cl)cc2)CC1)N1CCCCCCC1 | -4% | -8% | 5% | -2% | 6% | ·
COc1ccc([N+](=O)[O-])cc1NC(=O)CSCc1cc(C)cc(C)c1 | -1% | -24% | -10% | 30µM* | -2% | -15
CC(=O)Nc1ccc(NC(=O)c2ccc3c(c2)NC(=O)c2ccccc2S3)cc1 | · | 4% | ? | · | · | ·
CC(C)c1ccc(/C=N/n2c(COc3ccccc3)n[nH]c2=S)cc1 | -7% | -14% | -30% | 24µM* | -4% | 2
Cc1cccc2c(=O)c(-c3ccc4c(c3)OCO4)c(NC(=O)c3ccco3)oc12 | 2% | -12% | -17% | 24µM* | 5% | ·
S=c1nc2c(n[nH]1)c1ccccc1n2CCc1ccccc1 | 2% | 79µM* | -5% | ? | -5% | -2
N=c1n(CCN2CCOCC2)c2ccccc2n1CC(=O)c1cccc([N+](=O)[O-])c1 | 0% | -7% | -8% | 15% | 3% | -11
COC(=O)CN=Cc1c(C)[nH]n(-c2ccccc2)c1=O | -2% | 14% | -6% | 0% | -1% | 0
S=c1[nH]nc(COc2ccccc2)n1/N=C/c1c(Cl)cccc1Cl | -8% | 16% | -8% | ? | 3% | 3
COc1cc(CCc2ccccc2)c(C(=O)O)c(O)c1C/C=C(/C)CCC=C(C)C | -17% | 5% | ? | 24µM* | · | ·
C[C@@]12C(=O)Nc3ccc(F)cc3C(=O)N1[C@H]1c3cc(Cl)ccc3OC[C@@H]1[C@@H]2c1ccccc1 | -2% | 1% | -4% | 6% | · | ·
COc1cccc(CNC(=O)CCNS(=O)(=O)c2ccc(Br)s2)c1 | -1% | ? | -24% | 27µM* | -1% | -1
COc1cc2nc(NC(=O)c3ccc(F)cc3Cl)sc(=O)c2cc1OC | 3% | 13% | -11% | ? | 3% | -2
COc1ccc(C2C(C#N)=C(N)OC(C(C)(C)C)=C2C#N)cc1OC (centres undefined) | 1% | -8% | -15% | -15% | 8% | -37*
COc1ccc(S(=O)(=O)N2CCN(C(=O)CCC3CCCC3)CC2)cc1 | 0% | 1% | -1% | -3% | 0% | 0
Cc1ccc(S(=O)(=O)N2[C@@H](c3ccc(C(C)(C)C)cc3)C(C(=O)O)=CC[C@H]2c2ccc(Cl)cc2)cc1 | ? | ? | ? | 21µM* | · | ·
O=C(O)C1CCCCC1C(=O)NC1C2CC3CC(C2)CC1C3 (centres undefined) | 2% | 3% | -21% | -5% | 3% | 1
O=C(NC(=S)Nc1ccc(N2CCCCC2)cc1)c1ccc2c(c1)OCCO2 | 1% | -19% | -8% | -1% | 3% | 1
O=C1c2ccccc2C(=O)C1Cc1cccc2ccccc12 | -3% | ? | -22% | 6.7µM* | 1% | -11
CCCCCCn1c(SCC(=O)OC)nc2c1c(=O)[nH]c(=O)n2C | 1% | 22µM* | -19% | 5.3µM* | 1% | -3
O=C(Nc1ccccc1-c1ccccc1)c1ccccc1 | -1% | -14% | -2% | 2% | 2% | 0
SMILES | USP2a inh | VDR inh | USP1 inh | PLK1 PBD block | GALK inh | Coupling enz
CCOC(=O)c1ccc(N2C(=O)C=CC2=O)cc1 | -1% | 50µM* | -25% | 3.8µM* | 0% | -4
COC(=O)c1ccc(N2CCN(C)CC2)c(NC(=O)c2cc3ccccc3o2)c1 | 0% | 4% | -6% | -7% | -2% | -3
COc1ccc(Nc2nc(CC(C)=O)ns2)cc1OC | 4% | ? | 11% | -5% | -3% | 1
COc1ccc(N2C(=O)c3cc4ccccc4cc3C2=O)cc1 | 0% | ? | -15% | 27µM* | -2% | 2
O=C1CC(c2ccccc2)CC(=O)C1CS(=O)(=O)c1ccccc1 (centres undefined) | 2% | 32µM* | -17% | -25% | -1% | 7
CCC(c1nnnn1Cc1cccs1)N1CCN(C2CCCC2)CC1 (centres undefined) | -1% | 2% | -14% | -4% | -3% | 2
Cn1cnc(S(=O)(=O)N2CCCC(C(=O)Nc3ccc(F)cc3Cl)C2)c1 (centres undefined) | · | 2% | -23% | · | · | ·
N#Cc1c(-c2ccccc2)nc(SCc2nc(N)nc(N3CCCCC3)n2)[nH]c1=O | 0% | -18% | -4% | 3µM* | -4% | 1
O=C(CCn1cnnn1)Nc1ccc(Cl)cc1Cl | 1% | -18% | -15% | 3.8µM* | 0% | 0
COc1ccc(OCC(=O)Sc2ccc(C)cc2)cc1 | 2% | ? | -27% | 4.7µM* | -5% | 6
CC1=C/C(=N\N=C2\NC(=O)C(CC(=O)Nc3ccccc3)S2)CC(C)(C)C1 (centres undefined) | -2% | -17% | -26% | 24µM* | -2% | 0
CC1=C(C(N)=O)C(c2ccncc2)n2nc(-c3ccccc3Cl)nc2N1 (centres undefined) | -1% | 9% | -11% | 30µM* | 0% | 1
CCC(=O)OCCNc1cc(SCCC(=O)OC)c2nonc2c1[N+](=O)[O-] | 0% | ? | -10% | ? | 0% | -18
CC(=O)N(c1ccccc1)C1SC(=O)N(c2ccccc2)C1=O (centres undefined) | -1% | 17% | ? | 21µM* | 6% | 3
O=C(Nc1ccc(-c2nc3ncccc3o2)cc1)c1ccco1 | -2% | ? | -8% | 11µM* | -3% | 0
CC1(C)C2CCC(CN=C(N)CSS(=O)(=O)O)C1C2 (centres undefined) | · | · | ? | 4.7µM* | · | ·
C=CCOc1c(Cl)cc(CNCCCN2CCOCC2)cc1OC | 1% | ? | -11% | 21µM* | · | 2
CC1(C)C2CCC1(C)C(OC(=O)CC(=O)O)C2 (centres undefined) | 1% | 4% | 2% | -5% | 0% | -3
O=C1Nc2ccccc2C1=Nc1ccc(Br)cc1 | -1% | 22µM* | -9% | -20% | -3% | 1
CC(=O)c1cnc2nc(SCc3ccccc3)nn2c1C | 4% | -15% | -21% | 0% | -4% | 2
CCOCc1nnc(NC(=O)COc2ccc3c(c2)OCO3)s1 | 1% | -13% | -1% | -29% | -3% | 0
COc1cc(/C=C2\C(=N)N3N=C(S(C)(=O)=O)SC3=NC2=O)cc(OC)c1OCCOc1ccc(C)cc1 | -5% | ? | -22% | 21µM* | -14% | 6
COc1ccc(Cl)cc1C(=O)NNC(=O)C1COc2ccccc2O1 (centres undefined) | 4% | -22% | -19% | 24µM* | -1% | 1
CCn1c(=S)[nH]c2cc(C(=O)O)ccc21 | -3% | · | · | · | -2% | -3
O=C(CCc1nnc2ccc(NCc3ccco3)nn12)N1CCN(c2ccccc2)CC1 | -2% | ? | -12% | 19µM* | 4% | ·

Screens: PubChem, National Center for Advancing Translational Sciences (NCATS)
